The results in this text go back to PubChem BioAssay (EPA / NIEHS).

Values joined by “and” are separate entries in the source; they are usually repeats but may differ in a detail not shown here. Equal entries are not always repeated. Results filed as inconclusive are left out. A structure can be active in one record and inactive in another. Active and inactive are the calls of the source. Rule for the calls, unless noted: active = hit-call score of the fitted dose curve at least 0.9, where 1 is the maximum; inactive = score below 0.9.

A short description of experiment [1]: ACEA_ER_80hr: ACEA Biosciences xCELLigence Real-Time Cell Analysis on Estrogen Receptor Agonism for Proliferation (AID 2282667; active = hit-call score of the fitted dose curve at least 0.9, where 1 is the maximum). Conditions: T47D proliferation, impedance (xCELLigence), 80 h. The essentials:
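Real-time electrical impedance tracked growth of the human breast line T47D, with the 80 h post-dosing value used. Dosing spanned eight 1:4 steps down from a 100 uM final top concentration, run in duplicate.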

Experiment [2] is described as follows: APR_HepG2_CellCycleArrest_24hr: Apredica 24-hour HepG2 Assay for Cell Cycle Arrest (AID 2282905).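 Note: cell cycle arrest scored as ratio of 2N to 4N nuclear DNA content.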 As to conditions: imaging, actives raise or lower the signal. The essentials:
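Cell cycle arrest is scored from nuclear DNA content measured by high-content imaging of Hoechst 33342-stained HepG2 cells following 24-hour treatment at ten concentrations up to 200 uM, with DMSO as baseline.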

Experiment [3] can be described thus: APR_HepG2_NuclearSize_24hr: Apredica 24-hour HepG2 Assay for Nuclear Size (AID 2282907). As to conditions: high-content imaging, actives raise or lower the signal. In short, it runs like this: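 Compounds in DMSO (final 0.5%) were added to human HepG2 hepatoma cells at ten concentrations up to 200 uM for 24 hr. Fixed nuclei were stained with Hoechst 33342, and nuclear diameter was quantified from automated images.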

Experiment [4] is described as follows: APR_HepG2_CellLoss_24hr: Apredica 24-hour HepG2 Assay for Cell Loss (AID 2282908).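 For AC50: fit in both directions so a hit may be cell loss or gain.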 Conditions: high-content imaging. In short, it runs like this: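 Cell number is quantified by fluorescence imaging of Hoechst 33342-stained nuclei following dosing at 0.39–200 uM in 0.5% DMSO. Curves are fitted in both directions from the DMSO baseline.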
The nature of experiment [5]: APR_HepG2_MicrotubuleCSK_24hr: Apredica 24-hour HepG2 Assay for Microtubule CSK Stabilty (AID 2282909). Conditions: HepG2 microtubule cytoskeleton imaging, actives raise or lower the signal. The essentials: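 Steps: dose HepG2 for 24 h (0.39–200 uM, 0.5% DMSO); fix 30 min in 3.7% formaldehyde at room temperature; permeabilize; stain alpha-tubulin 60 min; image microtubule cytoskeleton at 20x. Signal change fitted in both directions relative to DMSO.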

Experiment [6] in a line: APR_HepG2_MitoticArrest_24hr: Apredica 24-hour HepG2 Assay for Mitotic Arrest (AID 2282910). Conditions: high-content imaging, actives raise or lower the signal. The essentials: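 Compounds are dosed onto HepG2 cells across ten concentrations up to 200 uM for 24 hr. Cells are then fixed in 3.7% formaldehyde, permeabilised, and labelled for phospho-histone H3 and nuclei; images are scored by cell cycle analysis and fitted bidirectionally relative to DMSO.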

A short description of experiment [7]: APR_HepG2_MitoMembPot_24hr: Apredica 24-hour HepG2 Assay for Mitochondrial Membrane Potential (AID 2282911). As to conditions: imaging, actives raise or lower the signal. In short, it runs like this: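 Cells are dosed for 24 hr across 0.39 to 200 uM with solvent held at 0.5% DMSO. They are then stained with 250 nM MitoTracker Red CMXRos for 30 min, fixed in 3.7% formaldehyde and imaged.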

A short description of experiment [8]: APR_HepG2_MitoMass_24hr: Apredica 24-hour HepG2 Assay for Mitochondrial Mass (AID 2282912). Conditions: high-content imaging, actives raise or lower the signal. The essentials: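 The liver line HepG2 was dosed in duplicate across a 0.39–200 uM series, with final DMSO held at 0.5% v/v, and harvested at 24 hr. High-content imaging measured mitochondrial dye staining.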

Experiment [9] in a line: APR_HepG2_p53Act_24hr: Apredica 24-hour HepG2 Assay for p53 Activation (AID 2282913).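 Note: p53 protein immunofluorescence averaged per cell in HepG2 with Hoechst nuclei.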 Conditions: high-content imaging, actives raise or lower the signal. In short, it runs like this: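 Human HepG2 liver cells; 24 hr cpd treatment, 0.39–200 uM, 0.5% DMSO final. Fixed in 3.7% formaldehyde, permeabilized with 0.5% Triton X-100, stained with anti-p53/Cy5 plus Hoechst 33342. Six images per well at 20x; gain or loss vs DMSO.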

Experiment [10] is described as follows: APR_HepG2_CellCycleArrest_72hr: Apredica 72-hour HepG2 Assay for Cell Cycle Arrest (AID 2282914). As to conditions: high-content imaging, actives raise or lower the signal. In short, it runs like this:
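Read-out is Hoechst-stained nuclear DNA content measured by automated fluorescence imaging (20x, six images per well), fitted in both directions relative to DMSO. Human HepG2 liver cells received 0.39–200 uM compound for 72 hr at 0.5% v/v DMSO.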

Experiment [11] is described as follows: APR_HepG2_CellLoss_72hr: Apredica 72-hour HepG2 Assay for Cell Loss (AID 2282915). Conditions: high-content imaging. In short, it runs like this:
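Cell number comes from Hoechst 33342-labelled nuclei, imaged at 20x after 3.7% formaldehyde fixation. Dosing was 0.39–200 uM, ten concentrations in duplicate, 0.5% DMSO final, for 72 h. Bidirectional fit relative to DMSO baseline.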

Experiment [12] is described as follows: APR_HepG2_P-H2AX_72hr: Apredica 72-hour HepG2 Assay for H2AX Phosphorylation (AID 2282916).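 Note: phospho-histone H2A.x immunostain intensity per cell marking DNA damage.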 As to conditions: imaging, actives raise or lower the signal. In short, it runs like this: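 Following 72 hr treatment with 0.39–200 uM compound, HepG2 cells were formaldehyde-fixed, permeabilized and stained for phospho-H2A.x; signal was measured by high-content imaging and fitted bidirectionally against DMSO controls.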

The nature of experiment [13]: APR_HepG2_MitoMembPot_72hr: Apredica 72-hour HepG2 Assay for Mitochondrial Membrane Potential (AID 2282917). As to conditions: imaging, actives raise or lower the signal. In short, it runs like this:
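Membrane potential read by MitoTracker Red CMXRos (250 nM, 30 min, pre-fixation) fluorescence imaging of HepG2 after 72 hr exposure. Ten concentrations, 0.39–200 uM, duplicate wells, 0.5% DMSO; fitted in both directions against DMSO baseline.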

Experiment [14] is described as follows: APR_HepG2_MitoticArrest_72hr: Apredica 72-hour HepG2 Assay for Mitotic Arrest (AID 2282918). Conditions: high-content imaging, actives raise or lower the signal. The essentials:
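Read-out is phospho-histone H3 immunofluorescence with Hoechst nuclear segmentation, imaged at 20x. Human HepG2 liver cells received ten concentrations (0.39–200 uM, final DMSO 0.5% v/v) for 72 hr before fixation. Gain or loss of signal was fitted relative to DMSO.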

A short description of experiment [15]: APR_HepG2_MicrotubuleCSK_72hr: Apredica 72-hour HepG2 Assay for Microtubule CSK Stabilty (AID 2282919). As to conditions: HepG2 microtubule cytoskeleton, high-content imaging, actives raise or lower the signal. The essentials: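 Read-out is tubulin fluorescence intensity from high-content imaging of HepG2 cells, with nuclei identified by Hoechst 33342. Treatment lasts 72 h at 0.39–200 uM, and curves are fitted bidirectionally against the DMSO negative control.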

Experiment [16] in a line: APR_HepG2_P-H2AX_24hr: Apredica 24-hour HepG2 Assay for H2AX Phosphorylation (AID 2282920). Conditions: high-content imaging, actives raise or lower the signal. The essentials: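 HepG2, 24 hr, cpd 0.39–200 uM (10 conc, duplicate), DMSO 0.5% v/v final. Fix 3.7% formaldehyde, Triton X-100 permeabilize, anti-phospho-H2A.x 1:200 + Hoechst 2 ug/mL. Imaged, bidirectional fit vs DMSO.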

Experiment [17] in a line: APR_HepG2_StressKinase_72hr: Apredica 72-hour HepG2 Assay for Stress Kinase (AID 2282921). Conditions: HepG2 stress kinase (phospho-c-Jun) imaging, actives raise or lower the signal. The essentials: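 Fluorescence intensity of Cy3-tagged anti-phospho-c-Jun antibody, quantified per cell from Hoechst-defined nuclei across six images per well, served as the read-out following 72 h exposure (0.39–200 uM, 0.5% v/v DMSO).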

A short description of experiment [18]: APR_HepG2_StressKinase_24hr: Apredica 24-hour HepG2 Assay for Stress Kinase (AID 2282922). Conditions: HepG2 stress kinase (phospho-c-Jun) imaging, actives raise or lower the signal. In short, it runs like this:
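HepG2, 24 hr dosing, 0.39–200 uM in duplicate, 0.5% DMSO; formaldehyde fix (3.7%), 0.5% Triton X-100; anti-phospho-c-Jun + Cy3 secondary, Hoechst counterstain; ArrayScan imaging; bidirectional curve fit vs DMSO baseline.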

The nature of experiment [19]: APR_HepG2_p53Act_72hr: Apredica 72-hour HepG2 Assay for p53 Activation (AID 2282923).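 Note: average cellular p53 protein immunofluorescence intensity in HepG2 cells.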 Conditions: high-content imaging, actives raise or lower the signal. The essentials: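 HepG2 monolayers receive test compounds in duplicate at ten concentrations (0.39 through 200 uM) for 72 hr. They are then formaldehyde-fixed, antibody-labelled for p53, Hoechst-stained and imaged, with activity fitted bidirectionally versus DMSO.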

Experiment [20] in a line: APR_HepG2_MitoMass_72hr: Apredica 72-hour HepG2 Assay for Mitochondrial Mass (AID 2282924).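 Note: MitoTracker Red CMXRos stain intensity per cell imaged as mitochondrial mass.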 Conditions: high-content imaging, actives raise or lower the signal. The essentials: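 HepG2, 72 hr cmpd, 10 conc 0.39–200 uM in dup, DMSO 0.5% v/v. MitoTracker Red CMXRos 250 nM 30 min pre-fix; formaldehyde 3.7% fix 30 min RT. HCS imaging, gain/loss fit vs DMSO.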

Regarding `c1ccc2cc3c(ccc4ccccc43)cc2c1`, the AC50 (as a rule, the concentration giving half of the maximal activity seen) in experiment [1] is 11.7 µM (active) and 2.92 µM (active); in experiment [2], 67.6 µM (active); in experiment [4] it was 48.1 µM (active); in experiment [6] it was 65.7 µM (active); in experiment [7] it was 63 µM (active); in experiment [8] it was 55.8 µM (active). Further, the AC50 in experiment [9] is 103 µM (active); in [10], 17.4 µM (active); in experiment [11], 9.42 µM (active); in [13], 73.6 µM (active); in experiment [14] it was 27.6 µM (active); in [16], 51 µM (active). The compound was called inactive in experiment [1], in experiment [3], in experiment [5], in experiment [12], in experiment [15] and in experiment [17]. The outcome in [18], in experiment [19] and in experiment [20] was inactive.
In the case of `N#C[C@@H]1CC(F)(F)CN1C(=O)CNC1CC2CCC(C1)N2c1ncccn1` (stereo partly specified), the AC50 in experiment [1] is 4000 nM (active). The compound was classed as inactive in experiment [2], in [3], in [4], in experiment [5], in experiment [6] and in experiment [7]. For the same compound, the outcome in experiment [8], in experiment [9], in experiment [10], in [11], in experiment [12] and in experiment [13] was inactive. For the same compound, the call in experiment [14], in experiment [15], in experiment [16], in [17], in experiment [18] and in [19] was inactive. In experiment [20], the outcome was inactive.
As to `CCCCCCCCC(=O)O`, the call in experiment [1], in experiment [2], in experiment [3], in experiment [4], in [5] and in experiment [6] was inactive. Also, the compound was called inactive in [7], in experiment [8], in experiment [9], in experiment [10], in experiment [11] and in experiment [12]. Also, the compound was classed as inactive in experiment [13], in [14], in experiment [15], in experiment [16], in experiment [17] and in [18]. Besides, the compound was classed as inactive in experiment [19] and in [20].
Regarding `CCC(=C(c1ccc(O)cc1)c1ccc(OCCN(C)C)cc1)c1ccccc1`, in experiment [1], the AC50 is 2.29 nM (active). Besides, the compound was called inactive in experiment [1], in experiment [2], in experiment [3], in [4], in experiment [5] and in experiment [6]. Moreover, the compound was called inactive in [7], in [8], in [10], in [11], in experiment [12] and in experiment [13]. Further, the call in experiment [14], in experiment [15], in [16], in experiment [17], in experiment [18] and in experiment [20] was inactive.
Turning to `C[C@@H]1C[C@H]2[C@@H]3CCC4=CC(=O)C=C[C@]4(C)[C@@]3(F)[C@@H](O)C[C@]2(C)[C@@]1(O)C(=O)COP(=O)(O)O`, the AC50 is 685 nM (active) in experiment [1]; 9.81 µM (active) in experiment [3]; 15.4 µM (active) in experiment [4]; 94 µM (active) in experiment [5]; 1.76 µM (active) in [6]; 37.7 µM (active) in experiment [7]. The AC50 was 2.64 µM (active) in [8]; 27.5 µM (active) in experiment [9]; 94 µM (active) in experiment [10]; 6.32 µM (active) in experiment [11]; 1.09 µM (active) in experiment [12]; 45.1 µM (active) in experiment [13]. Moreover, the AC50 was 1.12 µM (active) in experiment [14], 16 µM (active) in experiment [16], 1.45 µM (active) in [19] and 5.23 µM (active) in [20]. The compound was classed as inactive in [1], in [2], in [15], in [17] and in experiment [18].
